Assay results reported in PubChem BioAssay (Tox21).
Values without a mark were called inactive. Inconclusive results are not listed. A call without a number means that no potency is given here. Activity calls are given as the source filed them. Unless noted, calls come from the whole dose curve; as a rule, active = well fitted curve in the direction sought with a large enough effect in the repeat runs; inconclusive = weak or mixed curves; inactive = no such curve, though single readings can be large; an effect the other way counts as inactive or inconclusive.

Experiments:
[1] = biological target: Thyrotropin receptor (Homo sapiens) (UniProt P16473); assay: qHTS assay to identify small molecule agonists of the thyroid stimulating hormone receptor (TSHR) signaling pathway (AID 1224843; calls by dose curve; note: nearly all actives have a fitted effect of over 45% in size)
Sequence of Thyrotropin receptor (Homo sapiens) (P16473 whole entry, looked up): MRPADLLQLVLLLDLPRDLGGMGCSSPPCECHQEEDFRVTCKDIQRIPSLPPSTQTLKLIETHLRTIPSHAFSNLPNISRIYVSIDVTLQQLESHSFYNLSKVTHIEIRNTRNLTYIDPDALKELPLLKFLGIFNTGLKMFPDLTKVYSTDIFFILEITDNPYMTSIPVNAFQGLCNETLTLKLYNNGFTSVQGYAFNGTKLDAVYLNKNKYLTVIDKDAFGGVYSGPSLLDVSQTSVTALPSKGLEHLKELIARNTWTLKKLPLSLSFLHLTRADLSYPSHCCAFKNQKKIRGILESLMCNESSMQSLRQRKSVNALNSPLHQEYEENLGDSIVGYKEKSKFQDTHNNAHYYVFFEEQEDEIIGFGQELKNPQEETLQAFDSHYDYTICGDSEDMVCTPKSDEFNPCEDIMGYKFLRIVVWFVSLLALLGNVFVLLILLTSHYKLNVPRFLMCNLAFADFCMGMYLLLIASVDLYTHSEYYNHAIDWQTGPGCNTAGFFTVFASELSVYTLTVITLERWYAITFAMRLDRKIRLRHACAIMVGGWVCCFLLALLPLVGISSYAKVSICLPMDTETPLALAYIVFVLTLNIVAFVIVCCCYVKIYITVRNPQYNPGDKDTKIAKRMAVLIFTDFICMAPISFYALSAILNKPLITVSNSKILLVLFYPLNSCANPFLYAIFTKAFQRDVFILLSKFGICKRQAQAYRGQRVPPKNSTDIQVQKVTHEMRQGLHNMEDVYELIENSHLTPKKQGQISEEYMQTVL
Procedure, shortened: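 Steps: seed 800 TSHR-HEK293 cells per well; add test compound and hold 30 min at ambient temperature; dispense cAMP-d2 then anti-cAMP cryptate; incubate 1 h at ambient; measure fluorescence intensity.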

[2] = qHTS assay to identify small molecule agonists of the hypoxia (HIF-1) signaling pathway - cell viability counter screen (AID 1224844; calls by dose curve; note: nearly all actives have a fitted effect of over 50% in size)
Procedure, shortened: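 Cells (HRE-bla ME-180, 2,000 per well) sat 5 hrs at 37C, got compound for 17 hrs, were read for CCF4-AM FRET, and were finally lysed with CellTiter-Glo for a 30 min room-temperature luminescence read.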

[3] = qHTS assay to identify small molecule agonists of H2AX (AID 1224845; active = well fitted activation curve with a large enough effect in the signal ratio in the repeat runs, not every such curve was filed as active; the % refers to the signal ratio)
Procedure, shortened: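 Wild-type CHO-K1 cells, plated overnight, exposed 3hr at 37C to 15 concentrations (0.76% DMSO final). Lysed, then HTRF anti-pH2AX (S139) cryptate and anti-H2AX-d2 antibodies, 24 hr room temperature; 665/620 nm emission read.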

[4] = qHTS assay to identify small molecule agonists of the hypoxia (HIF-1) signaling pathway (AID 1224846; active = well fitted activation curve with a large enough effect in the signal ratio in the repeat runs, not every such curve was filed as active; the % refers to the signal ratio)
Procedure, shortened: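 A low-serum medium (0.5% dialyzed FBS) holding 2,000 HRE-bla ME-180 cells per well is preincubated for 5 hrs, dosed with compounds by pintool, and kept a further 17 hrs at 37C, 5% CO2 before CCF4-AM FRET detection of beta-lactamase.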

[5] = qHTS assay to identify small molecule agonists of H2AX - cell viability counter screen (AID 1224847; calls by dose curve; note: top concentration of the series differs between compounds; nearly all actives have a fitted effect of over 30% in size)
Procedure, shortened: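 Cells plated first: CHO-K1, 1000 per well in 10% FBS medium, incubated overnight at 37C. Then 15-point compound titration added (final DMSO 0.76%) for 3 hr. Finally CellTiter-Glo added and luminescence read.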

[6] = qHTS RealTime-Glo MT Cell Viability Assay in HepG2 cells - 24 hour (AID 1224867); note: nearly all actives have a fitted effect of over 50% in size
Procedure, shortened: (§1)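 Cell number in HepG2 cultures estimated from NanoLuc luminescence generated by metabolic reduction of a prosubstrate by living cells. The homogeneous, nonlytic format allowed repeated reads at 0, 8, 16, 24, 32 and 40 h of compound exposure.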

[7] = qHTS RealTime-Glo MT Cell Viability Assay in HEK293 cells - 32 hour (AID 1224868); note: top concentration of the series differs between compounds; nearly all actives have a fitted effect of over 50% in size
Procedure, shortened: (§2)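 Homogeneous bioluminescent viability format in HEK293 cells (600 cells/well). Following 5 h at 37 C/5% CO2, 23 nL compound was pintooled; the signal was measured repeatedly during 40 h incubation.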

[8] = A CellTox Green Cytotoxicity Assay to monitor cytotoxicity in HEK293 cells - 0 hour (AID 1224869); note: nearly all actives have a fitted effect of over 50% in size
Procedure, shortened: (§3)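 Fluorescence intensity, read at 0, 8, 16, 24, 32 and 40 h of compound treatment, reflected dye binding to DNA of dead HEK293 cells; compounds (23 nL, DMSO) were added 5 h after plating cells with reagent.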

[9] = qHTS RealTime-Glo MT Cell Viability Assay in HepG2 cells - 40 hour (AID 1224870); note: nearly all actives have a fitted effect of over 50% in size
Procedure, shortened: (§4)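 HepG2 cells (600/well) mixed with RealTime-Glo MT reagent, settled 5 h at 37 C/5% CO2 before compound addition. Nonlytic NanoLuc luminescence from viable-cell prosubstrate reduction read repeatedly during 40 h treatment at 37 C.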

[10] = A CellTox Green Cytotoxicity Assay to monitor cytotoxicity in HEK293 cells - 40 hour (AID 1224871); note: nearly all actives have a fitted effect of over 45% in size
Procedure, shortened: as §3

[11] = qHTS RealTime-Glo MT Cell Viability Assay in HEK293 cells - 16 hour (AID 1224872)
Procedure, shortened: as §2

[12] = qHTS RealTime-Glo MT Cell Viability Assay in HepG2 cells - 8 hour (AID 1224873); note: nearly all actives have a fitted effect of over 55% in size
Procedure, shortened: as §4

[13] = qHTS RealTime-Glo MT Cell Viability Assay in HEK293 cells - 40 hour (AID 1224874); details: RealTime-Glo luminescence; max response: hits give low values; note: nearly all actives have a fitted effect of over 50% in size
Procedure, shortened: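 Viable HEK293 cells reduce a cell-permeant prosubstrate; the product diffuses out and is consumed by NanoLuc in the medium to give light. Compounds went in after a 5 h incubation and plates were read over the treatment course.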

[14] = A CellTox Green Cytotoxicity Assay to monitor cytotoxicity in HEK293 cells - 24 hour (AID 1224875); note: nearly all actives have a fitted effect of over 45% in size
Procedure, shortened: as §3

[15] = A CellTox Green Cytotoxicity Assay to monitor cytotoxicity in HepG2 cells - 16 hour (AID 1224876); note: nearly all actives have a fitted effect of over 45% in size
Procedure, shortened: (§5)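 Using 1536-well format, dye-containing HepG2 suspension was seeded, allowed 5 h at 37 C/5% CO2, dosed by pintool with compounds, positive and negative controls, and imaged for fluorescence across 40 h.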

[16] = qHTS RealTime-Glo MT Cell Viability Assay in HepG2 cells - 32 hour (AID 1224877); note: nearly all actives have a fitted effect of over 55% in size
Procedure, shortened: as §1

[17] = A CellTox Green Cytotoxicity Assay to monitor cytotoxicity in HepG2 cells - 24 hour (AID 1224878); note: nearly all actives have a fitted effect of over 45% in size
Procedure, shortened: as §5

[18] = A CellTox Green Cytotoxicity Assay to monitor cytotoxicity in HepG2 cells - 40 hour (AID 1224879); note: nearly all actives have a fitted effect of over 40% in size
Procedure, shortened: as §5

[19] = qHTS assay to identify small molecule antagonists of the estrogen related receptor (ERR) signaling pathway from Tox21 library (AID 1224848); note: nearly all actives have a fitted effect of over 50% in size; note: potency is the fitted concentration of half-maximal effect
Procedure, shortened: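 Luminescent reporter read-out (ONE-Glo) from NTP's ERR cell line after 18 h treatment at 37 C with DMSO-dissolved Tox21 compounds; cells pre-plated 6 h beforehand at 2,000 per well.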

[20] = qHTS assay to identify small molecule agonists of the estrogen related receptor (ERR) signaling pathway from Tox21 library (AID 1224849; calls by dose curve; note: nearly all actives have a fitted effect of over 15% in size); details: ERR reporter cell line, ONE-Glo luciferase, 18 h; at 92.4 µM (top of the series) unless noted
Procedure, shortened: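 Screening used an NTP-provided ERR luciferase cell line. Compounds in DMSO were added 6 h after seeding and left 18 h at 37 C before a 30 min ONE-Glo step and luminescence reading.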

SMILES	Potency [1]	Potency [2]	Potency [3]	outcome [4]	Potency [5]	outcome [6]	Potency [7]	Potency [8]	Potency [9]	Potency [10]	Potency [11]	outcome [12]	max response [13]	Potency [14]	Potency [15]	Potency [16]	Potency [17]	Potency [18]	Potency [19]	activity change, positive = activation [20]
C1CCN(CN2CCCCC2)CC1	inactive	inactive	inactive	inactive	inactive	inactive	inactive	inactive	inactive	inactive	inactive	inactive	7.66%	inactive	inactive	inactive	inactive	inactive		
COC(=O)c1cc(Cl)ccc1[N+](=O)[O-]	inactive	inactive	inactive	inactive	inactive	inactive	inactive	inactive	inactive	inactive	inactive	inactive	-14.8%	inactive		inactive	inactive	inactive		
C=CC(C)CCC=C(C)C (configuration not stated)	inactive	inactive	inactive	inactive	inactive	inactive	inactive	inactive	inactive	inactive	inactive	inactive	0.513%	inactive	inactive	inactive	inactive	inactive		
CC(C)(C)N	inactive	inactive	inactive	inactive	inactive	inactive	inactive	inactive	inactive	inactive	inactive	inactive	1.55%	inactive		inactive	inactive	inactive		
O=C(N[C@@H](Cc1ccccc1)[C@@H](O)C(=O)N1C[C@@H](O)[C@@H](O)C1)c1cc2cc(Cl)ccc2[nH]1	inactive	inactive	inactive	inactive	inactive	inactive		inactive	inactive	inactive	inactive	inactive		inactive		inactive			54.5 µM (active)	-40.7%
C/C(=C\C(C)CC(C)CC(C)C)C1CC(=O)OC1=O (configuration not stated)	inactive	inactive	inactive	inactive	inactive	inactive	inactive	inactive	inactive	inactive	inactive	inactive	-12%	inactive	inactive	inactive	inactive	inactive		
N#C[C@@H]1CC(F)(F)CN1C(=O)CNC1CC2CCC(C1)N2c1ncccn1 (some centres not stated)	inactive	inactive	inactive	inactive	inactive	inactive	inactive	inactive	inactive	inactive	inactive	inactive	1.88%	inactive	inactive	inactive	inactive		inactive	-3.52%
